Laboratory results: PubChem BioAssay (NCI)
Compounds without any hit were thinned out: in the full panel of roughly 83,000, 20% have a hit.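 Growth was measured after 48 h exposure to one concentration of compound in 96-well plates. Values under 10 count as active.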 Unmarked numbers belong to inactive results. Activity calls are given as the source filed them.

These compounds were tested on MDA-MB-468 breast (assay: NCI-60 one-dose screen, 48 h (100 = growth as untreated, 0 = no growth, -100 = all killed)). Conditions: 10 µM unless noted.

Row | Structure (SMILES) | growth
1 | CNC(=O)c1c(NC(=O)c2ccccc2C(F)(F)F)sc2c1CCC(=O)C2 | 25.1%
2 | O=S(=O)(c1ccccc1)n1cc2c(c1)-c1nc(Nc3ncccn3)sc1CC2 | 46.3%
3 | CC(=O)O[C@H]1Cc2c([nH]c3ccccc23)[C@@H](c2ccc(Cl)cc2)N1C(=O)CCNC(C)(C)C | 8.31% (active)
4 | CN1CCC(c2ccccc2)(c2ccccc2)C(=O)C1 | -11.8% (active)
5 | Nn1c(N/N=C/c2nc3ccccc3s2)n[nH]c1=S | 109%
6 | CC(C)C1=NOC(=O)C1=Cc1cn(-c2ccccc2)nc1-c1ccc(Cl)cc1 | 86.7%
7 | O=Nc1ccc(O)c(=O)cc1 | -53.1% (active)
8 | O=C1OC2(c3ccccc31)c1ccccc1-c1ccccc12 | 40.2%
9 | CC[C@]1(O)C[C@@H]2CN(CCc3c([nH]c4ccccc34)[C@@](C(=O)OC)(c3cc4c(cc3OC)N(C)[C@H]3[C@@](O)(C(=O)OC)[C@H](OC(=O)CCCBr)[C@]5(CC)C=CCN6CC[C@]43[C@@H]65)C2)C1 | 31.8%
10 | C=C(C)[C@@H]1CC[C@]2(COC(=O)c3cccnc3)CC[C@]3(C)[C@H](CC[C@@H]4[C@@]5(C)CCCN(C(=O)c6cccnc6)C(C)(C)[C@@H]5CC[C@]43C)[C@@H]12 | 23.3%
11 | Cc1cccc(/C=C/c2nn3c(-c4ccco4)nnc3s2)c1 | 93.9%
12 | CC(C)c1[nH]nc2c(NCc3ccc(-c4ccccn4)cc3)nc(SCCN(C)C)nc12 | -50.1% (active)
13 | CCN(CC)C12CCCCC1(C)C(C#N)(C#N)C(C#N)=C(N)O2 (configuration not stated) | 93.5%
14 | O=C(NN(C(=O)c1ccccc1)c1cccs1)c1ccccc1 | 103%
15 | COc1ccc(Nc2cc(NC(=O)CNc3cc(OC)c(Cl)c(OC)c3Cl)ncn2)cc1 | 80.8%
16 | CC(C)C[C@H](C(=O)N[C@H](C(N)=O)C(C)C)N1CC=CCN(OCc2ccccc2)S1(=O)=O | 105% [2.5 µM]
17 | Cc1cc(C(=O)c2ccc(Cl)cc2)ccc1O | 96.1%
18 | COc1cc2c(cc1OC)C(C(CCCCCC(CCC(C)C)C1NCCc3cc(OC)c(OC)cc31)CCC(C)C)NCC2 (configuration not stated) | -87.1% (active)
19 | O=C(Nc1ccc(-n2ccc3c(NC(=O)c4ccccc4)nccc32)cc1)c1cccc(C(F)(F)F)c1 | 16.8%

Row | Structure (SMILES) | growth
20 | CCCCN1CCCn2c1nc1c2c(=O)n(CCC)c(=O)n1CCC | 101%
21 | Fc1ccc(Nc2nc(Nc3ccc(-c4nc5ccccc5[nH]4)cc3)c3cn[nH]c3n2)cc1 | -22.1% (active)
22 | O=C(NCCNc1nccc(-n2ccc3cccnc32)n1)c1ccc(C(F)(F)F)cc1 | 110%
23 | Nc1ncnc2c1c(-c1ccc(Oc3ccccc3)cc1)nn2C[C@H]1SSC[C@H]1O | -5.04% (active)
24 | COc1ccc(C=C2c3ccccc3-c3ccccc32)cc1 | 41.3%
25 | COc1cccc(CC(C)=C(c2ccc(OCCCN(C)C)cc2)c2ccc(OCCCN(C)C)cc2)c1 | -83.4% (active)
26 | COc1ccc(-c2nn(-c3ccc(NC(=O)Nc4ccc(Cl)c(Cl)c4)cc3)cc2-c2ccncc2)cc1Cl | -33.2% (active)
27 | COc1cccc2cc(N(C)c3ncnc4ccccc34)ccc12 | -7.56% (active)
28 | Cc1cccc(Cc2cnc(NC(=O)CCCOc3ccc(Cl)cc3)s2)c1 | 3.77% (active)
29 | O=C1c2cc3c(cc2-c2c1c1cc(Cl)c(Cl)cc1c(=O)n2C[C@H](O)CO)OCO3 | -54.1% (active)
30 | O=C(Nc1ccc(OS(=O)(=O)Cc2ccccc2)cc1)C12CC3CC(CC(C3)C1)C2 | 66.6%
31 | Cc1cc(Cl)ccc1Nc1nc(C(F)(F)F)ccc1C(=O)N/N=C/c1ccccc1Cl | 6.05% (active)
32 | Cc1nc2ccccc2c(/C=C/c2ccc(Br)cc2)c1C(=O)/C=C/c1ccccc1 | -15.5% (active)
33 | O=C(c1nnc(Nc2ccccc2Br)o1)c1c[nH]c2ccccc12 | 103%
34 | O=S(=O)(NCCCNc1nccc(-c2c(-c3ccc(F)cc3)nc3sccn23)n1)c1ccc2ccccc2c1 | 51.8%
35 | O=C(Cc1nc2ccc([N+](=O)[O-])cc2nc1CC(=O)c1cccnc1)c1cccnc1 | 75.7%
36 | O=C(/C=C/c1cccc(Cl)c1Cl)Nc1ncc(Cc2ccccc2Cl)s1 | 10.4%
37 | NS(=O)(=O)N(c1cc(C(F)(F)F)cc(C(F)(F)F)c1)C1CCN(Cc2ccc(C(F)(F)F)cc2)CC1 | -42.5% (active)
